Measured values: PubChem BioAssay (NCATS)
Results filed as inconclusive are left out. Active and inactive are the calls of the source. Unless noted, the call rests on the fitted dose curve; in most records, active means well fitted curve in the direction sought with a large enough effect; inconclusive means small, poorly fitted or top-dose-only effect, or another doubt; inactive means no such curve, though single readings can be large; an effect the other way counts as inactive or inconclusive.

How the values were obtained:
[1] = target: Lysosomal acid glucosylceramidase (Homo sapiens) (UniProt P04062); test: Glucocerebrosidase-p2 (AID 348; in the data active means potency below about 10 µM; further: potency means the concentration at half of the fitted maximal effect); conditions: purified GBA, blue fluorogenic substrate, 40 min
Chain of Lysosomal acid glucosylceramidase (Homo sapiens) (P04062 whole entry, looked up): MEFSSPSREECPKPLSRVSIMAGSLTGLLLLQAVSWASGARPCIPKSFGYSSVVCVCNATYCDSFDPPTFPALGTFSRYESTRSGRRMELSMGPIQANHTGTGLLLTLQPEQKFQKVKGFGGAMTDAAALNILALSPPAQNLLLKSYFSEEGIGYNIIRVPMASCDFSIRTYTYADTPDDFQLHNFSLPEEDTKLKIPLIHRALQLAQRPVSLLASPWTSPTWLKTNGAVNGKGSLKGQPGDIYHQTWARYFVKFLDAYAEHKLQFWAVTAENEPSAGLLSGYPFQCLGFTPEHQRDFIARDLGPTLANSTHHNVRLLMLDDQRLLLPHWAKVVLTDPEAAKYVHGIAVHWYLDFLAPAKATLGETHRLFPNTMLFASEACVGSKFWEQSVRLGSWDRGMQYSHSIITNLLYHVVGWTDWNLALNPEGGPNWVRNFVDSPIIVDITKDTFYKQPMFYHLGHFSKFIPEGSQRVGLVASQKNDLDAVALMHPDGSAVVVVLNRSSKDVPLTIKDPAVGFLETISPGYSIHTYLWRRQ
Method in brief: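 Compounds titrated from 0.6 nM upwards against 0.2 nM enzyme in pH 5.9 citric acid/KH2PO4, taurocholate, tween-20; blue fluorogenic substrate 80 uM, 40 min room temperature, stopped and read Ex 365/Em 440 for AC50.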

[2] = AP1 Signaling Pathway (AID 357; active means well fitted curve in either direction with a large enough effect, not every such curve was filed as active;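 further: ME-180 reporter cells stimulated with EGF at its EC50 level; on the % scale 0 is the no-effect control and ±100 the full control effect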); conditions: ME-180 AP-1-bla reporter, EGF-induced, beta-lactamase ratio, 5 h; at 7.69 µM (top of the series) unless noted
Method in brief: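 In this screen, ME-180 cells in Opti-MEM with 0.5% dialyzed FBS received EC50 EGF and compound titrations for 5 h. AP-1 reporter beta-lactamase was detected via CCF4 ratio, giving AC50 for positive and negative modulators.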

[3] = Stat Signaling Pathway (AID 446; active means well fitted curve in either direction with a large enough effect, not every such curve was filed as active;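 further: ME-180 cervical cancer cells given 40 pM IL-6 alongside compound; SIE-controlled beta-lactamase reporter measured as 460/530 nm FRET emission ratio; on the % scale 0 is the no-effect control and ±100 the full control effect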); conditions: ME-180 SIE beta-lactamase reporter, IL-6 stimulated, 5 h; at 7.69 µM (top of the series) unless noted
Method in brief: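 ME-180 cells carrying a SIE-driven beta-lactamase reporter are stimulated with 40 pM IL-6 for 5 h at 37C in the presence of compound. The 460/530 nm FRET substrate ratio is read after 2.5 h at RT. Data are normalised to 300 pM IL-6 and to 125 nM JAK inhibitor controls.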

[4] = target: 3',5'-cyclic-AMP phosphodiesterase 4B (Homo sapiens) (UniProt Q07343); test: qHTS Assay for Inhibitors of PDE-IV (AID 607; active means well fitted activation curve with a large enough effect in the main read-out, with a control signal flat, not every such curve was filed as active; further: % of control where 0% means no effect); conditions: HEK293 ACTOne CNG channel cells, membrane potential fluorescence; series mostly up to 22.9 µM
Chain of 3',5'-cyclic-AMP phosphodiesterase 4B (Homo sapiens) (Q07343 whole entry, looked up): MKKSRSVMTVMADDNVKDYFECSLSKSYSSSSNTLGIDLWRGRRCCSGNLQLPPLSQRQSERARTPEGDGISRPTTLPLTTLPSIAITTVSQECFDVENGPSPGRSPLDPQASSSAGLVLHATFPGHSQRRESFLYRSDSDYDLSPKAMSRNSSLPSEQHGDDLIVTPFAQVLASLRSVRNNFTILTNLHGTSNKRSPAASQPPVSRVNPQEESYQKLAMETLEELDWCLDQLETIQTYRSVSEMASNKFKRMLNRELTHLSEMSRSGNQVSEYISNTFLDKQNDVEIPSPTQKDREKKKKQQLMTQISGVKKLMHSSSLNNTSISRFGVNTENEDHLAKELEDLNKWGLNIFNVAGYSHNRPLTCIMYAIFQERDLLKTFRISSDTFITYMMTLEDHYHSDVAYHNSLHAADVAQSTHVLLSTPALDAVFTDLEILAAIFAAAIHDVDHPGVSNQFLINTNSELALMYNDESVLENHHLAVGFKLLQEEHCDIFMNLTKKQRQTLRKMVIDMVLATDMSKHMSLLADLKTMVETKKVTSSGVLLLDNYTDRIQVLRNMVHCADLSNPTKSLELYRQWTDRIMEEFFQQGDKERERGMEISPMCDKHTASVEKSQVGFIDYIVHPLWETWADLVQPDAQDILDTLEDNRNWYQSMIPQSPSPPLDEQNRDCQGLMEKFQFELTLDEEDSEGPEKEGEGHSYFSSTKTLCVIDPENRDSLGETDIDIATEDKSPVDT
Method in brief: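 HEK293 ACTOne cells with CNG channel (1000/well), endogenous PDE4; membrane potential dye, compounds up to 22.9 uM final. Fluorescence Ex 535/Em 590; RO 20-1724 (100 uM final) as reference.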

[5] = target: ATP-dependent 6-phosphofructokinase (Trypanosoma brucei brucei) (UniProt O15648); test: qHTS Assay to Find Inhibitors of T. brucei phosphofructokinase: hit validation (AID 492961);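 further: luminescence reports ADP formed as PFK phosphorylates fructose-6-phosphate with ATP; on the % scale 0 is the no-effect control and ±100 the full control effect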; conditions: T. brucei PFK, ADP-Glo luminescence; series mostly up to 51.4 µM
Chain of ATP-dependent 6-phosphofructokinase (Trypanosoma brucei brucei) (O15648 whole entry, looked up): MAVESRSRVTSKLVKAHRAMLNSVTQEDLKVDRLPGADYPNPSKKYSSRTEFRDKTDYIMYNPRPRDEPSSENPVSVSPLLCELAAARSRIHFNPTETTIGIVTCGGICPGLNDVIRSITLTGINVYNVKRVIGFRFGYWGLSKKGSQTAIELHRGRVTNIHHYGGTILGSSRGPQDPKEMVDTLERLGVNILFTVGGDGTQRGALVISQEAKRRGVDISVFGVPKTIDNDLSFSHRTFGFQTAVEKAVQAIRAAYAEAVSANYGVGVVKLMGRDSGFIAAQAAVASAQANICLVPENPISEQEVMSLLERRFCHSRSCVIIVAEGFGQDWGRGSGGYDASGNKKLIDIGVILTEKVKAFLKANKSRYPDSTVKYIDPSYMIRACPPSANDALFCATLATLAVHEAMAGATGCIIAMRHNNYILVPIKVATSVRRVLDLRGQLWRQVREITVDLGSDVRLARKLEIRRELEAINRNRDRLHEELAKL
Method in brief: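 Reaction: 0.1 M triethanolamine pH 8.0, 5 mM MgCl2, F6P 0.5 mM, ATP 0.1 mM, PFK 1.25 nM, 45 min RT. Read-out: ADP-Glo luminescence. Analysis: concentration-response fits, classed by r2 and efficacy.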

[6] = target: Luciferin 4-monooxygenase (Photinus pyralis) (UniProt P08659); test: Biochemical firefly luciferase enzyme assay for NPC (AID 624030);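 further: purified P. pyralis luciferase at 10 nM with luciferin and ATP substrate; 0% = DMSO and -100% = full luciferase inhibition by PTC124 control; nearly all actives have a fitted effect of over 70% in size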; conditions: purified P. pyralis luciferase, luminescence, 5 min; series mostly up to 58.6 µM
Chain of Luciferin 4-monooxygenase (Photinus pyralis) (P08659 whole entry, looked up): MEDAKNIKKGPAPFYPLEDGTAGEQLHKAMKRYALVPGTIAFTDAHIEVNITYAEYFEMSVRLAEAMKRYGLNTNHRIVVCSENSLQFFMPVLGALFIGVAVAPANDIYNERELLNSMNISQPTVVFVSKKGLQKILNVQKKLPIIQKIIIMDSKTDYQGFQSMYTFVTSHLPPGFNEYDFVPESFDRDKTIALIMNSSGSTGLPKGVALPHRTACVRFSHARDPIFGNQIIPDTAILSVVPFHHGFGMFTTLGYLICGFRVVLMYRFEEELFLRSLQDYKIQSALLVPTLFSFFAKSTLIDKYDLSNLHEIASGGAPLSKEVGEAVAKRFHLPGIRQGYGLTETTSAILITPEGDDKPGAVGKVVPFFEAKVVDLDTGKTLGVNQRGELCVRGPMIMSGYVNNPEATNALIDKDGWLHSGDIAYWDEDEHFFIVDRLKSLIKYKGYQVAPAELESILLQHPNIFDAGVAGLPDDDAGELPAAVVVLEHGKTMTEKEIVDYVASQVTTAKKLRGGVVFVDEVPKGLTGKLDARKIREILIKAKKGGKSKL
Method in brief: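 Counter-screen for direct inhibition of the luciferase enzyme by approved-drug library compounds, run at 10 nM enzyme in 50 mM Tris acetate (final). Luminescence was read within 5 min of enzyme-buffer addition and normalized to PTC124 versus DMSO (0%).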

[7] = S16 Schwann cell viability assay (CellTiter-Glo assay) (AID 624031); conditions: S16 rat Schwann cells viability, 24 h; series mostly up to 57.5 µM;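 further: native untransfected S16 rat Schwann cells; plate controls were DMSO-treated cells for no effect and cell-free wells for full effect; nearly all actives have a fitted effect of over 70% in size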
Method in brief: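 Counter-screen for cytotoxicity: parental S16 rat Schwann cells lacking the PMP22 reporters, treated 24 h with compound, viability from cellular ATP by CellTiter-Glo luminescence, normalized to DMSO (0%) and no-cell wells.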

[8] = S16 Schwann cell PMP22 intronic element firefly luciferase assay (AID 624032); conditions: S16 rat Schwann cells, PMP22 element FLuc, 24 h; series mostly up to 57.5 µM;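 further: plate controls were DMSO for no effect and PTC124 positive control mean for full effect; nearly all actives have a fitted effect of over 30% in size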
Method in brief: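 Rat S16 Schwann cells stably carrying a PMP22 intronic element-driven Fluc reporter were seeded overnight, then exposed to compounds for 24 h at 37 °C. Luminescence was normalized to PTC124 (positive control) and DMSO (0% activity).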

[9] = S16 Schwann cell PMP22 intronic element beta-lactamase assay (AID 624044; calls by dose curve;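 further: 0% = DMSO and -100% = potassium clavulanate positive control; nearly all actives have a fitted effect of over 15% in size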); conditions: S16 rat Schwann cells, PMP22 element beta-lactamase FRET, 24 h; series mostly up to 38.3 µM
Method in brief: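 Rat S16 Schwann cells with beta-Lac driven by a PMP22 intronic element, compound-treated 24 h at 37 °C. LiveBLAzer FRET B/G read: 460 nm normalized to potassium clavulanate vs DMSO; 535 nm FRET as viability; concentration-effect curves classified.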

[10] = qHTS profiling for inhibitors of Plasmodium falciparum proliferation (AID 504749);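 further: 0% = DMSO vehicle and full inhibition = artemisinin control; nearly all actives have a fitted effect of over 60% in size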; conditions: P. falciparum in erythrocytes, SYBR Green DNA, 72 h, at 28.7 µM (top of the series)
Method in brief: (§1)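 Parasite proliferation within erythrocytes, 72 h exposure. Endpoint: SYBR Green I fluorescence after overnight lysis at room temperature. Controls: 0.29 uM artemisinin, DMSO.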

3D7 = test: as above; conditions: P. falciparum in erythrocytes, SYBR Green DNA, 72 h; series mostly up to 28.7 µM
Method in brief: as §1

7G8 = test: as above; conditions: P. falciparum in erythrocytes, SYBR Green DNA, 72 h; series mostly up to 28.7 µM
Method in brief: as §1

AA1029 = test: as above; conditions: P. falciparum in erythrocytes, SYBR Green DNA, 72 h; series mostly up to 28.7 µM
Method in brief: as §1

AS120 = test: as above; conditions: P. falciparum in erythrocytes, SYBR Green DNA, 72 h; series mostly up to 28.7 µM
Method in brief: as §1

ATS189 = test: as above; conditions: P. falciparum in erythrocytes, SYBR Green DNA, 72 h; series mostly up to 28.7 µM
Method in brief: as §1

ATS95 = test: as above; conditions: P. falciparum in erythrocytes, SYBR Green DNA, 72 h; series mostly up to 28.7 µM
Method in brief: as §1

C2A = test: as above; conditions: P. falciparum in erythrocytes, SYBR Green DNA, 72 h; series mostly up to 28.7 µM
Method in brief: as §1

CP185 = test: as above; conditions: P. falciparum in erythrocytes, SYBR Green DNA, 72 h; series mostly up to 28.7 µM
Method in brief: as §1

CP191 = test: as above; conditions: P. falciparum in erythrocytes, SYBR Green DNA, 72 h; series mostly up to 28.7 µM
Method in brief: as §1

CP192 = test: as above; conditions: P. falciparum in erythrocytes, SYBR Green DNA, 72 h; series mostly up to 28.7 µM
Method in brief: as §1

CP194 = test: as above; conditions: P. falciparum in erythrocytes, SYBR Green DNA, 72 h; series mostly up to 28.7 µM
Method in brief: as §1

CP201 = test: as above; conditions: P. falciparum in erythrocytes, SYBR Green DNA, 72 h; series mostly up to 28.7 µM
Method in brief: as §1

CP203 = test: as above; conditions: P. falciparum in erythrocytes, SYBR Green DNA, 72 h; series mostly up to 28.7 µM
Method in brief: as §1

CP211 = test: as above; conditions: P. falciparum in erythrocytes, SYBR Green DNA, 72 h; series mostly up to 28.7 µM
Method in brief: as §1

CP215 = test: as above; conditions: P. falciparum in erythrocytes, SYBR Green DNA, 72 h; series mostly up to 28.7 µM
Method in brief: as §1

CP217 = test: as above; conditions: P. falciparum in erythrocytes, SYBR Green DNA, 72 h; series mostly up to 28.7 µM
Method in brief: as §1

CP237 = test: as above; conditions: P. falciparum in erythrocytes, SYBR Green DNA, 72 h; series mostly up to 28.7 µM
Method in brief: as §1

CP238 = test: as above; conditions: P. falciparum in erythrocytes, SYBR Green DNA, 72 h; series mostly up to 28.7 µM
Method in brief: as §1

CP247 = test: as above; conditions: P. falciparum in erythrocytes, SYBR Green DNA, 72 h; series mostly up to 28.7 µM
Method in brief: as §1

CP250 = test: as above; conditions: P. falciparum in erythrocytes, SYBR Green DNA, 72 h; series mostly up to 28.7 µM
Method in brief: as §1

CP252 = test: as above; conditions: P. falciparum in erythrocytes, SYBR Green DNA, 72 h; series mostly up to 28.7 µM
Method in brief: as §1

CP256 = test: as above; conditions: P. falciparum in erythrocytes, SYBR Green DNA, 72 h; series mostly up to 28.7 µM
Method in brief: as §1

CP260 = test: as above; conditions: P. falciparum in erythrocytes, SYBR Green DNA, 72 h; series mostly up to 28.7 µM
Method in brief: as §1

CN1[C@@H]2CC(OC(=O)[C@@H](CO)c3ccccc3)C[C@@H]1[C@H]1O[C@H]12 (some centres undefined)
inactive: Potency [1] > 11.4 µM | activity change, negative = inhibition [2] 20.3% | activity, negative = inhibition [3] 6.14% | Potency [4] | outcome [5] | outcome [6] | Potency [7] | Potency [8] | outcome [9] | activity, negative = inhibition ([10]; parasite line A) 11.4% | activity, negative = inhibition ([10]; parasite line B) 4.71% | Potency (3D7) | Potency (7G8) | Potency (AA1029) | Potency (AS120) | Potency (ATS189) | Potency (ATS95) | Potency (C2A) | Potency (CP185) | Potency (CP191) | Potency (CP192) | Potency (CP194) | Potency (CP201) | Potency (CP203) | Potency (CP211) | Potency (CP215) | Potency (CP217) | Potency (CP237) | Potency (CP238) | Potency (CP247) | Potency (CP250) | Potency (CP252) | Potency (CP256) | Potency (CP260)
